Source: PubChem BioAssay (NCI)
The panel holds about 79,000 compounds, 15% with a hit somewhere; the sample as a whole holds those more often. The source made the active and inactive calls. No stated cut-off is given here; in the data, active means growth inhibition above about 70%; inactive means the rest. Where a SMILES comes first, the peptide text is derived from it. The star is where a group is joined. Cbz = O=C(OCc1ccccc1)*

Tests used:
[1] = NCI Yeast Anticancer Drug Screen. Data for the rad50 strain (AID 155);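 further: 0% = growth of vehicle-only cultures of the same strain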; details: S. cerevisiae rad50 strain growth inhibition; at 50.0 µM; hits give high values
Method in brief: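 Vehicle-treated cultures provide the reference for the growth inhibition reported for compound-exposed, repair-deficient yeast.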

[2] = NCI Yeast Anticancer Drug Screen. Data for the mec2-1 strain (AID 157); details: S. cerevisiae mec2-1 strain, at 50.0 µM, hits give high values
Method in brief: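 Vehicle-treated cultures served as reference for growth inhibition of compound-exposed mec2-1 yeast.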

[3] = NCI Yeast Anticancer Drug Screen. Data for the sgs1 mgt1 strain (AID 161);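 further: 0% = growth of cultures given vehicle only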; details: S. cerevisiae sgs1 mgt1 strain, at 50.0 µM, hits give high values
Method in brief: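 Inhibition of yeast growth, normalised to vehicle-treated controls, is reported for a strain bearing genetic alterations in DNA damage repair.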

[4] = NCI Yeast Anticancer Drug Screen. Data for the bub3 strain (AID 167); details: S. cerevisiae bub3 mutant strain, at 50.0 µM, hits give high values
Method in brief: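 Mutant yeast screening strain plus compound; vehicle-treated cultures serve as the 0% inhibition reference.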

[5] = NCI Yeast Anticancer Drug Screen. Data for the mlh1 rad18 strain (AID 175); details: S. cerevisiae mlh1 rad18 strain growth inhibition; at 50.0 µM; hits give high values
Method in brief: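 Vehicle-treated cultures served as the reference for growth inhibition in a yeast strain carrying DNA damage repair alterations exposed to each compound.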

[6] = NCI Yeast Anticancer Drug Screen. Data for the cln2 rad14 strain (AID 165);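 further: 0% = growth equal to vehicle treated cultures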; details: S. cerevisiae cln2 rad14 strain, at 50.0 µM, hits give high values
Method in brief: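 Each compound was tested on cln2 rad14 yeast. Inhibition of growth was calculated against vehicle-exposed controls.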

Measured: growth inhibition

Oc1cccc(Oc2cccc(Oc3cccc(O)c3)c2)c1
inactive: [1] -14.4% | [2] -14.2% | [3] -4.3% | [4] 8.35% | [5] -7.85%

CS(=O)(=O)C(c1nc2n(c1O)C(=N)N=N2)c1nc2n(c1O)C(=N)N=N2 (configuration not stated)
inactive: [1] -3.2% | [2] 12.1% | [3] -6.15% | [6] -17.1% | [5] 9.8%

Cc1ccccc1C(=O)OC1CCCC1
inactive: [1] 13.1% | [2] -1.45% | [3] 2.95% | [4] 8.1% | [5] 0.5%

CCOC(=O)c1nc2ccc(OC)cc2c2c1Cc1ccccc1-2
inactive: [1] -8.55% | [2] -20.9% | [3] -22.1% | [4] 0.55% | [5] -24.4%

CC12CC3(C)CC(C)(C1)CC(C(NC(C)(C)C)C(=O)O)(C2)C3 (configuration not stated)
inactive: [1] 16.8% | [2] 20.1% | [3] 11.9% | [4] 18.9% | [5] 21.2%

C=CCNC(=O)N(CCC)CCCC(NC(C)=O)C(=O)NCc1ccccc1 (configuration not stated)
inactive: [1] -9.75% | [2] -27.5% | [3] -14.8% | [4] -17.1% | [5] -9.7%

N#Cc1nnn2c1nc(N)c1c(Cl)cccc12
inactive: [1] 0.75% | [2] -17.1% | [3] -4.6% | [4] -11.8% | [5] -8.35%

COc1ccc(C(O)C2CCCN(C)S2(=O)=O)cc1 (configuration not stated)
inactive: [1] 13.4% | [2] 21.9% | [3] 2.75% | [4] 30.6% | [5] 15.6%

Cn1cc(/C=C/C(=O)c2ccccc2[N+](=O)[O-])c2ccccc21
inactive: [1] 7.8% | [2] 12.9% | [3] 2.6% | [4] 0.6% | [5] 2.85%

O=c1cc(CO)oc(C(Nc2cccc(Cl)c2)c2ccccc2)c1O (configuration not stated)
inactive: [1] 34.2% | [2] -4.65% | [3] 23.1% | [6] -15.2% | [5] 21.1%

O=C(O)/C=C/c1ccc(OCc2ccccc2)c(OCc2ccccc2)c1
inactive: [1] 0.7% | [2] -11.7% | [3] 7.15% | [4] -8.85% | [5] -6.9%

CC(C)(C)C(=O)[CH-]C(=O)C(C)(C)C.CC(C)(C)C(=O)[CH-]C(=O)C(C)(C)C.CN(C)c1ccc([O-])cc1.CN(C)c1ccc([O-])cc1.[Ti+4]
inactive: [1] -20.8% | [2] -16.5% | [3] -12.2% | [4] 5.4% | [5] -11.2%

N#Cc1c2c(c(N3CCCCC3)n3c1nc1ccccc13)CCC2
inactive: [1] 19.4% | [2] 13.9% | [3] 26.8% | [4] 19.9% | [5] 19.9%

CCCCCC1c2cc(O)ccc2OC1N1CCOCC1 (configuration not stated)
inactive: [1] 49.2% | [2] 44.5% | [3] 47.5% | [4] 46.7%
active: [5] 88.7%

N#CC(=S)N(C(=O)c1ccc(Cl)cc1)c1ccccc1Cl
inactive: [1] -1.4% | [2] 28.6% | [3] 12.6% | [4] 45.5% | [5] 24.9%

CC(C)C(C)(C)C(N)=O
inactive: [1] -4.5% | [2] -0.95% | [3] -9.1% | [4] 19.6% | [5] 0.95%

O=c1cc([N+](=O)[O-])c2c([nH]1)CCC2
inactive: [1] -5.3% | [2] 1.3% | [3] 12.8% | [4] -6.15% | [5] -0.5%

c1ccc(C(=C2CCC2)c2c3ccccc3cc3ccccc23)cc1
inactive: [1] -10.1% | [2] 9.4% | [3] -7% | [4] -17.9% | [5] -20.1%

C1OC2OC3OCOC3C2O1 (configuration not stated)
inactive: [1] 16.4% | [2] 2.85% | [3] -2.1% | [4] 17% | [5] -8.8%

Oc1c(Cl)cc(N=Cc2ccc(N(CCCCl)CCCCl)cc2)cc1Cl
active: [1] 92.6% | [3] 94.8% | [6] 92% | [5] 80%
inactive: [2] 14.7%

COc1cccc(Cc2cncc3c(O)c(OC)ccc23)c1O
inactive: [1] 2.3% | [2] -6.4% | [3] -8.05% | [4] -1.9% | [5] 9.95%

COc1ccccc1NC(=O)C1=C(C)NC(C)=C(C(=O)Nc2ccccc2OC)C1c1ccccc1Cl
inactive: [1] 11.3% | [2] -4.4% | [3] 3.85% | [4] -6.45% | [5] 23.4%

COC(=O)C(CCS(=O)(=O)CC(=O)C(=O)Nc1cccc(C(C)=O)c1)C(=O)OC
inactive: [1] -12.6% | [2] -15.1% | [3] -16.1% | [4] -26.2% | [5] -5.95%

CCOC(=O)C(C)NC(=O)C(C)NC(=O)C(C)NC(=O)C(C)NC(=O)C(C)NC(=O)C(C)NC(=O)C(C)NC(=O)OCc1ccccc1 (configuration not stated) (Cbz-AAAAAAA-OEt; configuration not given here)
inactive: [1] -16.2% | [2] -23.4% | [3] -21.4% | [4] 5.4% | [5] -8.45%

COC(=O)C1CC2CC1C1C2SC(F)(F)C1(F)F (configuration not stated)
inactive: [1] 0.2% | [2] -1.7% | [3] 6.4% | [4] -5% | [5] 17.1%

O=C(O)/C=C(/C(=O)O)c1cccn1Cc1ccccc1
inactive: [1] 6.7% | [2] 14.2% | [3] 19.6% | [4] 13.4% | [5] 16.4%

COc1cc2c(cc1OC)C(=O)C(C1=C(SC(=N)N)C(=O)c3cc(OC)c(OC)cc31)C2 (configuration not stated)
inactive: [1] -7.4% | [2] -21.9% | [3] -7.75% | [4] 2.85% | [5] -2%

COC(=O)C1CCC2C3CCCCC3CCC2C1(C)C(=O)OC (configuration not stated)
inactive: [1] -7.6% | [2] 2% | [3] -4.55% | [4] 5.7% | [5] 2.05%

COc1ccc(CC(N)C(=O)N2CCCCC2)cc1 (configuration not stated)
inactive: [1] 8.45% | [2] 0.8% | [3] 13.2% | [4] 8.4% | [5] 6.75%

CC(C)(C)[C@@H]1NC(=O)CN1C(=O)OCc1ccccc1
inactive: [1] -22.1% | [2] -35.2% | [3] -51.9% | [4] 26.9% | [5] -11.1%

CCOC(=O)CCc1cn2cc(Br)nc(OC)c2n1
inactive: [1] -18.6% | [2] -38% | [3] 14.6% | [4] 3.7% | [5] -13.6%

CCC(=O)Oc1ccc(C(OC(=O)CC)OC(=O)CC)cc1OC
inactive: [1] -9.1% | [2] -9.1% | [3] 11.8% | [4] 9.45% | [5] 8.05%

OCCCCCCCCCCCBr
inactive: [1] 28.4% | [2] 4.05% | [3] -3.1% | [4] 9.4% | [5] 17.1%

NC(=O)NC(=O)OCCOC(=O)NC(N)=O
inactive: [1] -28.4% | [2] -11.7% | [3] -13.3% | [4] -8.85% | [5] -13.2%

COc1cc([N+](=O)[O-])ccc1N=Cc1cccs1
inactive: [1] 19.4% | [2] 22.8% | [3] 34% | [6] 0.25% | [5] 27.9%

NC(=O)N/N=C/c1cccc2ccccc12
inactive: [3] -8.8%

COc1ccc2c(c1)C1=C(CC2)C(=O)OC1=O
inactive: [3] 28.5%

CN(C)C(=O)c1ccc[n+](CC(=O)NCc2ccccc2)c1
inactive: [1] 5.45% | [3] -3.4% | [6] 18.8% | [4] 2.25% | [5] 13.5%

Cc1nnnn1-c1ccc([N+](=O)[O-])cc1
inactive: [1] 8.45% | [3] -1.5% | [6] -17.6% | [4] 0.75% | [5] 7.4%

CCn1c(SCC(=O)N/N=C/c2ccccc2)nc2ccccc2c1=O
inactive: [1] 5.65% | [3] 3.8% | [6] -4.55% | [4] -1.3% | [5] -33.7%

O=c1c2c(nc3n1CCC3)OC(c1ccccc1)C2 (configuration not stated)
inactive: [1] 0.4% | [3] -5.9% | [6] -44.8% | [4] -2.95% | [5] 12.6%

O=C1C(c2ccccc2)C(c2ccccc2)C(c2ccccc2)C1c1ccccc1 (configuration not stated)
inactive: [1] 52% | [3] 15.9% | [6] 5.65% | [4] -4.3% | [5] 5.65%

CCOC(=O)N1CCN(P(=O)(c2ccccc2)N2CCN(C(=O)OCC)CC2)CC1
inactive: [1] 7.35% | [3] 1.85% | [6] -31.6% | [4] -0.75% | [5] 9.85%

CCN(CC)CCN(C)C(=O)C(=O)c1ccccc1
inactive: [1] -20.1% | [3] -10.6% | [6] 9.75% | [4] 4.8% | [5] -8.2%

O=c1[nH]c(=O)n(C2OC(COP(=O)(O)OP(=O)(O)OC3OC(CO)C(O)C(O)C3O)C(O)C2O)cc1F (configuration not stated)
inactive: [1] 1.15% | [3] 8.8% | [6] 18.9% | [4] -15.3% | [5] 9.85%

SC1CCCN(Cc2ccccc2)C1 (configuration not stated)
inactive: [1] 24.9% | [3] 2.15% | [6] 33.8% | [4] 8.9% | [5] 17.6%

CC(C)(C)c1cc(-c2cc(C(C)(C)C)n(-c3ccccc3)n2)nn1-c1ccccc1
inactive: [1] -22.6% | [3] -17.3% | [6] 16% | [4] -31.4% | [5] -27.2%

CC(Br)C(=O)n1c2ccccc2c2ccccc21 (configuration not stated)
inactive: [1] 21.6% | [3] 19.8% | [6] -13.8% | [4] 12.2% | [5] 8.1%
